# Sampled rows, rich in hits. Any-hit rate of the full collection: about 11%.
# Pf growth 96h = inhibits malaria parasite growth, 96 h; P. falciparum luciferase reporter growth, 96 h; Potency, µM (series often up to 28.7 µM), for the others: top-dose activity change, negative = inhibition, hits mostly inhibitors; 6.9% of 320,000 active; AID 504834
#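 96 h incubation, 37 C, 5% CO2, of luciferase-reporter P. falciparum-infected RBCs (2% hematocrit, 0.05% parasitemia final) with test compounds; endpoint luminescence.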
# AmpC inh no detg = AmpC beta-lactamase inhibition without detergent; P00811; AmpC nitrocefin hydrolysis, absorbance 480 nm, 0.0001% Triton; Potency, µM (doses to about 57.1 µM), for inactives: top-dose activity change, negative = inhibition, most hits filed as inhibitors; 0.52% of 330,000 active; AID 485341;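 further: plate controls were no compound for no effect and no enzyme for full effect; nearly all actives have a fitted effect of over 20% in size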
# Target sequence (P00811 whole entry, looked up): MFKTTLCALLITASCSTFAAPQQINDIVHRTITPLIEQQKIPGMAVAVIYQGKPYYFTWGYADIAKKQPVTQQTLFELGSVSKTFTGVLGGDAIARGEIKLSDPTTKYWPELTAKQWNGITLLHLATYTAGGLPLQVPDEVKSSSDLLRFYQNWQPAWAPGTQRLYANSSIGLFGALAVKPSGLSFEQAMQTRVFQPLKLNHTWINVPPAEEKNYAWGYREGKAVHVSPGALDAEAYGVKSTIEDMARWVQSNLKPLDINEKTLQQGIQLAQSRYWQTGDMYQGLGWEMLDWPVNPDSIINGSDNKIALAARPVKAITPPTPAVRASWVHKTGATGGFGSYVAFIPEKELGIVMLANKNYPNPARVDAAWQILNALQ
#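 AmpC (5.3 nM in the dispensed reagent) in 20 mM phosphate pH 7.0 with 0.01% (detergent screen) or 0.0001% Triton X-100 was preincubated with compounds for 15 min at room temperature. Nitrocefin was then added from an 800 uM solution, and hydrolysis was followed at 480 nm.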
# AmpC inh detg = inhibitors of E. coli AmpC beta-lactamase with detergent; AmpC hydrolysis of nitrocefin, absorbance 480 nm, 0.01% Triton; Potency, µM (doses to about 114 µM), without a hit: at the top dose activity change, negative = inhibition, most hits filed as inhibitors; 0.041% of 370,000 active;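 further: 0% = no-compound wells and -100% = no-enzyme wells; nearly all actives have a fitted effect of over 25% in size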
#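 20 mM phosphate pH 7.0 + 0.01% (detergent screen) or 0.0001% Triton X-100; 5.3 nM AmpC reagent; cpd preinc 15 min RT; nitrocefin (800 uM stock) to start; A480 q20 s × 4 min; Activity was normalised to no-enzyme and no-compound control wells.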
# HCV inh = blocks hepatitis C virus; Huh7.5.1 HCVcc-Cre infection, luciferase reporter, 44 h; Potency, µM (doses to about 41.8 µM), without a hit: at the top dose activity change, negative = inhibition, actives largely listed as inhibitors; 3.4% of 340,000 active
#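 Compounds are dispensed onto cells plated 4 h earlier at 1,000 per well, with HCVcc-Cre virus (about 0.5 moi) added next. Following 44 h of culture, luminescent signal is measured for 15 sec after 15 min with substrate at room temperature.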
# Pf growth 48h = inhibits P. falciparum growth in the first generation, 48 h; AID 504832; P. falciparum luciferase growth in erythrocytes, 48 h; Potency, µM (highest dose often 28.7 µM), inactives show at the highest dose activity change, negative = inhibition, hits mostly inhibitors; 5.9% of 310,000 active
#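 Luciferase-expressing parasites in RBCs, 2% Hct / 0.1% parasitemia final; RPMI 1640 + 0.5% Albumax; 37 C, 5% CO2, one generation; luminescence read-out, lower signal = inhibition.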
# AMA1 RON2 block = AMA1-RON2 (P. falciparum) interaction inhibition. AlphaScreen AMA1-biotinylated RON2 peptide binding. Potency, µM (highest dose often 58.2 µM), without a hit: at the top dose activity change, negative = inhibition, actives largely listed as inhibitors. 0.2% of 360,000 active. AID 720542;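 further: 0% = vehicle wells and -100% = peptide control; nearly all actives have a fitted effect of over 45% in size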
#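 AMA1 (3D7) with his tag at 25 nM final met compounds first, then biotinylated RON2 peptide at 25 nM; detection used donor plus acceptor beads, 10 µg/mL apiece, read by AlphaScreen after 30 min at room temperature.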
# * = called active by the depositor; ? = inconclusive; · = not tested or not shown; [ ] = remark or other dose. The call rests on the fitted dose curve; in most records, active means well fitted curve in the direction sought with a large enough effect; inconclusive means small, poorly fitted or top-dose-only effect, or another doubt; inactive means no such curve, though single readings can be large; an effect the other way counts as inactive or inconclusive. Unless noted, on the % scale 0 is the no-effect control and ±100 the full control effect; potency means the concentration at half of the fitted maximal effect.
SMILES,Pf growth 96h,AmpC inh no detg,AmpC inh detg,HCV inh,Pf growth 48h,AMA1 RON2 block
O=C(CCN1CCCCC1)c1ccc2c(c1)OCCO2,0.8%,-15.6%,-12.1%,-3.1%,-6.9%,-9.9%
C=CCN1C(=O)CSc2ccc(C(=O)NC(C)c3ccccc3)cc21 (stereo not drawn),9.28µM*,-23.2%,?,-19.9%,-2.0%,-14.0%
CC(=O)Nc1ccc(-c2csc(Nc3ccccn3)n2)cc1,181.7%,-6.7%,-5.2%,?,156.9%,-9.3%
CCOc1ccc(N(C)S(=O)(=O)c2cc(-c3cc(C)no3)ccc2C)cc1,-20.8%,26.3%,5.0%,?,?,-10.8%
Fc1ccccc1Oc1nc(-c2ccncc2)nc2ccccc12,3.29µM*,-12.7%,-8.8%,0.562µM*,?,4.3%
CC(=O)c1ccc(Nc2nc3ccccc3nc2-n2nc(C)cc2C)cc1,·,·,-7.0%,·,·,·
CC(C(O)c1ccc(O)cc1)N1CCC(Cc2ccccc2)CC1 (stereo not drawn),?,-34.6%,-1.8%,?,2.13µM*,-2.2%
O=C(c1cc(S(=O)(=O)N2CCCC2)c[nH]1)N1CCN(c2cccc(Cl)c2)CC1,·,·,-7.6%,·,·,·
CCCn1c(CCc2ccccc2)n[nH]c1=S,?,-11.2%,2.1%,-13.7%,9.2%,77.8%
COc1cccc(CN2CCN(C(c3ccccc3)c3ccccc3)CC2)c1O,0.415µM*,28.5%,-0.2%,-55.2%,?,?
O=[N+]([O-])c1ccc(Oc2cccc3cccnc23)c([N+](=O)[O-])c1,13.1µM*,-21.0%,?,-24.5%,10.4µM*,-18.8%
C=C1CC2C3CC[C@@]4(OCOC45COCO5)[C@@]3(C)C(O)CC2[C@@]2(C)CCC(=O)C=C12 (stereo partly drawn),13.1µM*,91.1%,0.8%,?,10.4µM*,8.2%
CC1C/C(=C/c2ccco2)C(=O)/C(=C/c2ccco2)C1 (stereo not drawn),8.28µM*,-22.5%,-14.5%,1.4%[0.335 µM],50.1%,·
CC(=O)Nc1ccccc1C(=O)C(=O)Nc1cccc(Br)c1,?,-1.6%,4.4%,?,25.5%,-4.8%
Cc1cc(NC(=O)COCc2cc(-c3ccc(F)cc3)on2)ccc1Br,·,·,-7.5%,·,·,·
CC1(C)Cc2c(cnn2-c2ccccc2)-c2c1c1ccccc1n2CC(O)CCl (stereo not drawn),?,-34.7%,?,?,11.7µM*,-14.9%
COc1ccc(S(=O)(=O)NCCS(=O)(=O)N2CCN(c3ccccc3)CC2)cc1OC,·,·,23.0%,·,·,·
COc1cccc(CNC(=O)C2CCN(c3nnc(-n4c(C)ccc4C)s3)CC2)c1,·,·,19.0%,·,·,·
C/C(=N\NC(=O)c1ccc(CSc2nncn2C)cc1)c1ccc(Cl)cc1,?,-4.5%,-2.0%,?,-6.4%,9.7%
Cc1cc(NC(=O)c2cn(C3CCCCC3)c(=O)c3c2c2ccccc2n3C)no1,?,41.6%,2.2%,11.2µM*,·,7.3%
COC(=O)c1ccc2[nH]c3cccc(/C(=C/c4ccccc4)c4ccccc4)c3c2c1,3.7µM*,-52.2%,?,?,?,15.1%
CC(O)C(N)C(=O)O (stereo not drawn),-0.5%,·,·,·,-9.3%,·
COc1ccc(O[C@H]2C=C[C@@H](c3ccccc3)O[C@@H]2CO/N=C(\C)CCN2CCc3nc(-c4ccccc4)c(-c4ccccc4)cc3C2)cc1,?,56.1%,?,-2.5%[8.37 µM],10.4µM*,·
CCOC(=O)c1ccccc1NC(=O)C1CCN(c2ncnc3sc(C)c(C)c23)CC1,-14.1%,-33.9%,?,?,10.4µM*,-16.2%
COC(=O)c1cc2c(ccn2-c2ccc(F)cc2)n1Cc1ccc(OC(C)=O)cc1,?,1.4%,4.0%,8.91µM*,?,?
